# VACV mCherry inh = vaccinia inhibition (mCherry reporter); Vaccinia virus mCherry reporter infection, fluorescence; Potency, µM (highest dose often 36.5 µM), for the others: at the highest dose activity change, negative = inhibition, usual class: inhibitors; hit rate 0.63% among 310,000; AID 720579; calls by dose curve; tested in A549 cells; further: nearly all actives have a fitted effect of over 35% in size
# Pf growth 96h = P. falciparum growth inhibition at 96 hour, primary screen for plastid delayed-death inhibitors | P. falciparum luciferase reporter growth, 96 h | Potency, µM (highest dose often 28.7 µM), for inactives: at the highest dose activity change, negative = inhibition, hits mostly inhibitors | hit rate 6.9% among 320,000
#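 Cell-based qHTS: luciferase-tagged P. falciparum in erythrocytes (2% hematocrit, 0.05% parasitemia final) incubated with compounds for 96 hours, 37 C, 5% CO2; luciferase detection reagent then added and luminescence measured.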
# Vaccinia Venus = inhibitors of vaccinia virus (Venus reporter). Vaccinia virus Venus reporter expression, fluorescence. Potency, µM (highest dose often 36.5 µM), inactives show at the top dose activity change, negative = inhibition, most hits filed as inhibitors. hit rate 0.46% among 330,000. AID 720580; calls by dose curve; tested in A549 cells; further: nearly all actives have a fitted effect of over 30% in size
# AMA1 RON2 block = AMA1-RON2 (P. falciparum) interaction inhibition. hit rate 0.2% among 360,000. Potency, µM (highest dose often 58.2 µM), inactives show at the highest dose activity change, negative = inhibition, most hits filed as inhibitors. AlphaScreen AMA1-biotinylated RON2 peptide binding;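 further: 0% = vehicle wells and -100% = peptide control; nearly all actives have a fitted effect of over 45% in size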
#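 AMA1 (3D7) with his tag at 25 nM final met compounds first, then biotinylated RON2 peptide at 25 nM; detection used donor plus acceptor beads, 10 µg/mL apiece, read by AlphaScreen after 30 min at room temperature.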
# Pf growth 48h = P. falciparum growth inhibition at 48 hours (one generation). P. falciparum luciferase growth in erythrocytes, 48 h. Potency, µM (doses to about 28.7 µM), without a hit: top-dose activity change, negative = inhibition, actives largely listed as inhibitors. hit rate 5.9% among 310,000. AID 504832
#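 Luciferase-expressing P. falciparum in infected erythrocytes (2% hematocrit, 0.1% parasitemia final) in RPMI 1640/0.5% Albumax were exposed to compound for 48 hours at 37 C, 5% CO2; growth read as luminescence.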
# An asterisk follows results filed as active; i = inactive; ? = inconclusive; nt = no result shown; [ ] = another dose, or the depositor's remark. The list is not random: actives were taken first. Their share in the collection is about 8.7%. Unless noted, the call rests on the fitted dose curve; in most records, active means well fitted curve in the direction sought with a large enough effect; inconclusive means small, poorly fitted or top-dose-only effect, or another doubt; inactive means no such curve, though single readings can be large; an effect the other way counts as inactive or inconclusive. Unless noted, on the % scale 0 is the no-effect control and ±100 the full control effect; potency means the concentration at half of the fitted maximal effect.
SMILES,VACV mCherry inh,Pf growth 96h,Vaccinia Venus,AMA1 RON2 block,Pf growth 48h
CC(C)c1ccc(C2c3c(-c4ccccc4O)n[nH]c3C(=O)N2Cc2ccncc2)cc1 (stereo not drawn),-25%,nt,-27%,nt,nt
Nc1nc(N)nc(-c2cc(C(F)(F)F)ccc2Cl)n1,i,60%,-6%,-3%,1%
c1ccc(Cc2nnc3n2CCN(Cc2cnc(-c4ccccc4)s2)CC3)cc1,-13%,nt,-12%,nt,nt
COc1ccc(C2c3c(n(C)c4ccccc34)C(=O)N2CC(=O)Nc2ccc(C)c(Cl)c2)cc1 (stereo not drawn),-6%,nt,-9%,nt,nt
COc1ccc(N(CC(=O)N2CCc3ccccc3C2)S(=O)(=O)c2ccc(C)cc2)cc1Cl,-2%,nt,-1%,nt,nt
COc1ccc([C@H]2CC(=O)C=C(c3cccc(F)c3OC)C2)cc1,-7%,33%,-26%,-2%,13%
COc1ccccc1CCN1COc2c(cc3c(C)c(C)c(=O)oc3c2C)C1,-12%,nt,-7%,nt,nt
Cc1ccc(N=C2NC(=O)/C(=C/c3cccn3C)S2)c(C)c1,-24%,12µM*,-7%,?,?
CCN(CC)c1ccc(NC(=O)CSc2nc3ccccc3c(=O)n2-c2cc(S(=O)(=O)N(C)C)ccc2C)cc1,-7%,?,-21%,?,8.3µM*
Cc1cc(C)n(-c2nc3ccccc3nc2N2CCC(C)CC2)n1,nt,nt,nt,20%,9.3µM*
CCn1c2ccccc2c2cc(/C=N/n3cn[nH]c3=S)ccc21,nt,8.3µM*,nt,16%,?
Cc1ccccc1NC(=O)Cc1nc(CN(C)CC(=O)Nc2cccc(F)c2)cs1,nt,?,nt,101%,?
O=C(Nc1ccccc1)c1cc(S(=O)(=O)NCc2ccncc2)ccc1Cl,-3%,12µM*,-18%,12%,-6%
Cc1csc(NC(=O)CSc2ccc(-c3ccccn3)nn2)n1,nt,?,nt,32µM*,-17%
Cc1ccc(C)c(-n2sc3ccc(F)cc3c2=O)c1,?,1.5µM*,?,9%,2.1µM*
CCOc1ccc(CCNC(=O)CN2CCN(Cc3ccccc3F)C2=O)cc1OCC,-23%,1.5µM*,-20%,0%,?
COc1ccccc1-c1ccnc(-n2ncc(C(=O)NCc3ccncc3)c2C)n1,?,nt,-18%,nt,nt
Cc1cc(C)c2ccc(N)nc2c1O,13µM*,196%,?,53%,4.1µM*
C=CCN1C(=O)C(Cc2ccc(Br)cc2)S/C1=N\N=C\c1ccco1 (stereo not drawn),-9%,12µM*,-11%,2%,5%
N#CCCn1nc(-c2ccccc2)cc1Nc1ccccc1NC(=O)c1cccs1,-13%,47%,-11%,37%,5.2µM*
Oc1ccc(C2CNCc3sccc32)cc1O (stereo not drawn),-2%,?,-19%,-2%,13µM*
CCOc1ccccc1OCCCC(=O)N1CCN(S(=O)(=O)c2ccc(Cl)cc2)CC1,nt,?,nt,108%,13µM*
CC(C)CN(C(=O)COC(=O)C12CC3CC(CC(C3)C1)C2)c1c(N)n(Cc2ccccc2)c(=O)[nH]c1=O,-1%,0.13µM*,-19%,1%,1.2µM*
Cc1c2cnn(CC(=O)Nc3c(F)c(F)cc(F)c3F)c(=O)c2c(C)n1Cc1ccccc1F,-10%,9.3µM*,-6%,-2%,-14%
CCCNS(=O)(=O)c1ccc(CCC(=O)NCCc2ccc(OC)c(OC)c2)cc1,i,-9%,-12%,20%,-6%
SMILES,VACV mCherry inh,Pf growth 96h,Vaccinia Venus,AMA1 RON2 block,Pf growth 48h
CCC(C)NC(=O)c1cn(CC)c2cc(N3CCN(C)CC3)c(F)cc2c1=O (stereo not drawn),nt,-22%,nt,-11%,?
COc1ccc(N2CCN(C(c3ccc(C)cc3)c3nnnn3C(C)(C)C)CC2)cc1 (stereo not drawn),i,nt,-10%,nt,nt
CCOC(=O)c1ccc(N=C2C(=S)N(c3ccc(C(=O)OCC)cc3)C(=N)N2/N=C/c2ccccc2)cc1,nt,10µM*,nt,41%,?
CCCC(O)(c1ccc(OC)cc1)C(CN1CCOCC1)c1ccc(Cl)cc1 (stereo not drawn),nt,-13%,nt,-3%,?
CC(C)N(C(=O)Cn1cc(SCC(=O)Nc2ccccc2C(F)(F)F)c2ccccc21)C(C)C,-6%,nt,-18%,nt,nt
Cc1ccc(N2C(=O)c3oc4cc(C)c(C)cc4c(=O)c3C2c2cccc(O)c2)nc1 (stereo not drawn),-6%,nt,-6%,nt,nt
CCOc1cc(S(=O)(=O)N2CCCC2)ccc1Cl,-16%,12µM*,-6%,0%,nt
Cc1cc(NC2=CC(=O)C(=O)c3ccccc32)no1,?,nt,?,5%,nt
COc1ccccc1NC(=O)c1cc(-c2cc(OC)c(OC)c(OC)c2)nc2ccccc12,-16%,?,6%,-2%,4.7µM*
COc1ccc(NC(=O)CCNS(=O)(=O)c2ccc3c(c2)CCN3C(=O)C2CC2)cc1Cl,-23%,nt,-11%,nt,nt
COc1ccc(Cl)cc1-c1cc2c(c(OC)c1)OCCN(Cc1cccn1-c1nccs1)C2,-12%,nt,-4%,nt,nt
COc1ccc(CCNC(=O)c2ccc3c(c2)sc2nc(-c4ccccc4)cn23)cc1OC,-21%,nt,-13%,nt,nt
CCOC(=O)CCc1c(C)nc(SCCCn2c(=O)[nH]c3ccccc32)c(C#N)c1C,-11%,-1%,-7%,-19%,?
COc1ccc(NC(=O)CCCn2c(=O)c3sccc3n(Cc3ccc(C)cc3C)c2=O)cc1,-14%,8.3µM*,-11%,2%,-2%
CNC(=O)CSc1cn(CC(=O)N(C(C)C)C(C)C)c2ccccc12,-1%,10µM*,-1%,-22%,1%
CCOc1ccccc1-c1nc(-c2ccc(NC(=O)Cc3ccccc3OC)cc2)no1,nt,3.7µM*,nt,-4%,13µM*
Cn1cnnc1Sc1ccc(C(=O)NCCC(c2ccccc2)c2ccccc2)cc1[N+](=O)[O-],-20%,?,-14%,-9%,8.3µM*
COc1cccc(CNn2c(-c3cccc(C)c3)nc3ccccc3c2=O)c1,i,9.3µM*,-9%,-4%,nt
CC1CCCCN1CCNC(=O)c1ccc2c(c1)N(Cc1ccccc1F)C(=O)c1ccccc1S2=O (stereo not drawn),nt,5.9µM*,nt,7%,?
CC(C#Cc1c([C@@H](C)Oc2ccccc2)nnn1Cc1ccccc1)Oc1ccccc1 (stereo partly drawn),-18%,9.3µM*,-13%,13%,12µM*
COC(=O)c1cc(CNC(=O)c2ccncc2)cc(NC(=O)c2ccccc2Cl)c1,-6%,nt,-9%,nt,nt
COc1ccc(CCNC(=O)c2ccc3c(c2)ncn3-c2ccc(C(C)C)cc2)cc1OC,-17%,nt,-12%,nt,nt
C/C(=N/NC(=O)c1ccc(Br)s1)c1cccnc1,nt,7.4µM*,nt,33%,39%
O=[N+]([O-])c1ccc(S(=O)(=O)N2CCN(c3ccccn3)CC2)cc1,i,nt,-3%,5%,nt
CC(C)Sc1nc(N2CCOCC2)c2c(c1C#N)CC(C)(C)SC2,-8%,?,-12%,-12%,?
Cn1c(-c2cnn(-c3ccccc3)c2-n2cccc2)n[nH]c1=S,i,?,-12%,72%,-30%

# High-throughput results: PubChem, National Center for Advancing Translational Sciences (NCATS)
